Out of some 310,000 compounds screened, about 14,000 (4.5%) showed an effect of 50% or more. Effects have a minus sign here. The sample as a whole holds a higher share of strong results than the screen did.
These compounds were tested against human ether-à-go-go-related gene (hERG) potassium channel (human, UniProt Q12809) (assay: primary screen, population patch clamp on CHO cells stably expressing hERG; higher = less effect of the substance).
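Further: peak tail current of the secondary pulse compared with the same well before compound.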

human ether-à-go-go-related gene (hERG) potassium channel, sequence (Q12809 whole entry, looked up): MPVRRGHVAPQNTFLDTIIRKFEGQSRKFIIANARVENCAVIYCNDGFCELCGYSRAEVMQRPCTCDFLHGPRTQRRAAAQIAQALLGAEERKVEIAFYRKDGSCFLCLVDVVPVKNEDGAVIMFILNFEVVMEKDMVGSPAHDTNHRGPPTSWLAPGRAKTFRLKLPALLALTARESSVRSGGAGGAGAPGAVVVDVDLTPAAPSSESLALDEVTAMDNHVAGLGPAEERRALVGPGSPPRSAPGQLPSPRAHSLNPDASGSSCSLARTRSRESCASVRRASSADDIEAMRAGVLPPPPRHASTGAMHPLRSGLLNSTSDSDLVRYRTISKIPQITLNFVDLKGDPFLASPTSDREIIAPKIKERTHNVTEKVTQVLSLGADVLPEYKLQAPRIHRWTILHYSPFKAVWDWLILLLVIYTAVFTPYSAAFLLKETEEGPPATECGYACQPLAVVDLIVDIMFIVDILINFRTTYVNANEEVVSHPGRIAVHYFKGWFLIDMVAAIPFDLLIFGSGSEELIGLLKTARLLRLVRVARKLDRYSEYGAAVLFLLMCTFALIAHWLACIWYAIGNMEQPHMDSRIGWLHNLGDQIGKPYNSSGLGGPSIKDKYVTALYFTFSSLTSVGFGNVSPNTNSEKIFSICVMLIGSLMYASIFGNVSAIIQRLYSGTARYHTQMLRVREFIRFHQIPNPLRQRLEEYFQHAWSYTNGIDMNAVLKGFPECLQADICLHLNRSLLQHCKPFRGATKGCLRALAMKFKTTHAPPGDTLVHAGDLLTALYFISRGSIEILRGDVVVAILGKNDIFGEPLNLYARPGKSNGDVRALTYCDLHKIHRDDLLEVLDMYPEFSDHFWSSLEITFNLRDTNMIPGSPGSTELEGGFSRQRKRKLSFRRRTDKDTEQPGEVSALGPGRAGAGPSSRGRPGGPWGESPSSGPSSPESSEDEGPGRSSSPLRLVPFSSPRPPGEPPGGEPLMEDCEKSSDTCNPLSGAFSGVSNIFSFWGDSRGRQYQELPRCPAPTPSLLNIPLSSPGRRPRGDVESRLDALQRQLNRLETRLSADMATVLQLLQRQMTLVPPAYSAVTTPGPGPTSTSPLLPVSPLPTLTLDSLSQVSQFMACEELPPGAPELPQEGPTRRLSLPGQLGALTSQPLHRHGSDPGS

SMILES | hERG current change (%, negative = inhibition) at 10uM
Cc1cccc(Cn2c(SCC(=O)Nc3ccccc3)nc3c2c(=O)[nH]c(=O)n3C)c1 | -30.2%
CC1CC(C)CN(CCCNC(=O)C2CCCN(c3ncnc4c3nc3n4CCCCC3)C2)C1 (stereo not drawn) | -14.1%
CCOc1cc(S(=O)(=O)NCC2CCCO2)ccc1F (stereo not drawn) | 13.8%
CCC(C)(C)NC(=O)C(c1ccc(F)cc1)N(Cc1ccc(OC)cc1)C(=O)c1cnccn1 (stereo not drawn) | -11.8%
Cc1ccc(C(=O)Nc2ccccc2N2CCCC2)cc1S(=O)(=O)N1CCOCC1 | -51.2%
CCC(=O)N1COC[C@@H]1Cc1ccccc1 | 25.4%
CC(C)C(=O)Nc1sc2c(c1C#N)CCCCC2 | 9.53%
CC(=O)c1cccc(N(C(=O)CNC(=O)c2ccco2)C(C(=O)NC2CCCC2)c2ccc(C)o2)c1 (stereo not drawn) | 6.93%
Nc1c(-c2ccccc2)cnn1-c1cccc(Cl)c1 | -12.3%
CCOc1ccc(CCNC(=O)C2CCCN(c3ncnc4c3nc3n4CCCCC3)C2)cc1 (stereo not drawn) | -58.6%
Cc1cccc(NC(=O)c2cc(-c3cc(Cl)ccc3O)n[nH]2)c1 | 18.2%
O=C(NC1CCCN(Cc2ccc(Cl)cc2)C1)c1cccc(N2CCCC2=O)c1 (stereo not drawn) | -14.8%
Cc1cc(-n2c(SCc3ccccc3F)nc3n[nH]c(C)c3c2=N)ccc1Cl | 15.8%
CCOc1ccccc1NC(=O)C(Sc1ccccc1)c1ccccc1 (stereo not drawn) | 9.32%
CCOC(=O)C(NC(=O)Cc1ccccc1)(Nc1cc(C)on1)C(F)(F)F (stereo not drawn) | 3.97%
COc1ccc2c(c1)c(C(O)CN1CCN(Cc3ccc4c(c3)OCO4)CC1)c(C)n2C (stereo not drawn) | -11%
CNC(=O)c1cccn1-c1ccsc1C(=O)OC | 7.33%
CCOc1ccc(/C=C(\C#N)C(=O)c2c(C)[nH]c3ccccc23)cc1OC | -4.5%
Oc1ccc(Br)cc1-c1cc(-c2ccc(Cl)cc2)n[nH]1 | 7.99%
COc1ccc(N2CC(C(=O)NCc3nnnn3-c3ccc(C)c(C)c3)CC2=O)cc1 (stereo not drawn) | -19.6%
CCOc1cc(C(=O)N=c2sccn2C)cc(Br)c1OC | 8.84%
CS(=O)(=O)N1CCN(Cc2ccc([N+](=O)[O-])cc2)CC1 | -23.6%
Cc1ccc(SCC(=O)N2CCOCC2)cc1 | 4.71%

SMILES | hERG current change (%, negative = inhibition) at 10uM
O=C1CN(C(=O)/C=C/c2cccc(Cl)c2)c2ccccc2N1 | -21.4%
CN(Cc1cnccn1)C(=O)C1CCC(=O)N(CCc2ccccc2)C1 (stereo not drawn) | 19.7%
S=C(NC1CCCCC1)NC1CC2CCC(C1)N2Cc1ccccc1 (stereo not drawn) | -33.4%
CCn1c(CNC(=O)c2ccc(OC)c(OC)c2)nnc1SCC(=O)c1ccc(OC)cc1 | -0.747%
Cc1cccc(NC(=O)/C(=C\c2cccs2)NC(=O)c2ccccc2)c1 | -51.7%
O=C(CN(C1CCCCC1)S(=O)(=O)c1ccccc1)N1CCCC1 | -59.3%
COc1nnc(-c2ccc(N3CCOCC3)c(NC(=O)c3ccco3)c2)c2ccccc12 | -70%
Cc1nc2sc3c(c2c(=O)n1/N=C/c1ccco1)CCCC3 | 16.8%
CC1=NS(=O)(=O)c2cc(Cl)ccc2N1 | -2.63%
N#Cc1ccc(Cn2cc(C(=O)c3ccco3)c3ccccc32)cc1 | -76.7%
CC(=O)Nc1ccc(C(=O)COC(=O)CCc2ccccc2)c(F)c1 | -2.03%
CCCCc1cc(=O)oc2c(CN3CCCC3)c(O)c(Cl)cc12 | -20.9%
COc1ccccc1C(=O)Nc1ccc2c(c1)nc(CN1CCCCC1)n2C | -21.8%
NS(=O)(=O)c1ccc(CCNC(=O)c2cc(-c3ccccc3)nc3ccccc23)cc1 | -10.4%
CCOc1ccccc1CNC(=O)c1nn(CC)cc1[N+](=O)[O-] | 9.07%
O=[N+]([O-])c1cccc(NC(=S)NCc2ccncc2)c1 | 0.695%
COc1ccc(CCNC(=O)C2=CC=CN3CCS(=O)(=O)N=C23)cc1 | -7.92%
COc1cc(C(=O)OCc2ccc([N+](=O)[O-])cc2)cc(OC)c1OC | 2.74%
CC(NCC(O)COc1ccc2ccccc2c1)c1ccccc1.O=C(O)C(=O)O (stereo not drawn) | -44%
CN(Cc1ccccc1)C(=O)CN1C(=O)NC(C)(c2ccc(C(C)(C)C)cc2)C1=O (stereo not drawn) | -16.8%
CC1CCN(S(=O)(=O)c2ccc3c(c2)c(=O)c(C(=O)N2CCOCC2)cn3C)CC1 | 13.5%
CCNCC(O)c1cccc(O)c1 (stereo not drawn) | 20.8%
COc1ccccc1N1CCN(C(=O)CN2C(=O)c3ccccc3C2=O)CC1 | 11.9%

SMILES | hERG current change (%, negative = inhibition) at 10uM
COc1ccc(/C=C(\NC(=O)c2ccc([N+](=O)[O-])cc2)C(=O)N2CCOCC2)cc1 | -75%
C=CCn1c(SCC(=O)Nc2cc(C)c(Cl)cc2OC)nnc1-c1ccco1 | -23.6%
O=C(Nc1ccccc1N1CCOCC1)c1ccncc1 | -1.93%
CCCOc1ccc(OC(=O)Cc2ccc(OC)c(S(=O)(=O)N3CCOCC3)c2)cc1 | -21.7%
O=C(C1CCN(c2ncnc3c2nc2n3CCCCC2)CC1)N1CCN(c2ccc(F)cc2)CC1 | -51.5%
O=C(c1cccc(-n2cnnn2)c1)N1CCOCC1 | -8.49%
COc1ccccc1CNC(=O)c1oc2ccc(S(=O)(=O)N3CCCC3)cc2c1C | -4.46%
CCC(=O)Nc1cccc(NC(=O)c2ccc(C)cc2Cl)c1 | 34.5%
CCN1CCc2c(C#N)c(N3CCCCC3)nc(NCc3ccccc3)c2C1 | -39.8%
C/C(=N\Nc1nnc2c3ccccc3n(C)c2n1)c1ccc(C)o1 | -52.4%
CC(C)c1nc(CNC(=O)C2CCC(=O)N(CCc3ccc(Cl)cc3)C2)no1 (stereo not drawn) | -27.6%
Cc1nc2cc(C(F)(F)F)ccc2n1C1CCN(Cc2nnnn2CCc2ccccc2)CC1 | -68.4%
CCCCCC(=O)N1CCN(CCN=CC2=C(O)CC(c3ccc(OC)cc3)CC2=O)CC1 (stereo not drawn) | -74.1%
Cc1cc(Br)ccc1OCCOCCN1CCCC1.O=C(O)C(=O)O | -60.7%
c1ccc(-c2csc(N3CCN(c4ccccn4)CC3)n2)cc1 | -1.09%
O=C(Cn1cc(SCc2ccc(Cl)cc2)c2ccccc21)N1CCOCC1 | -53.3%
Cc1cc(C)nc(N2CCCC(CCC(=O)NCc3ccc(F)c(F)c3)C2)n1 (stereo not drawn) | -1.25%
Cc1c(C)n(C)c2ccc(C(=O)NCCCN3CCCCC3C)cc12 (stereo not drawn) | -19.6%
CC1(C)CC(O)CC(C)(C)N1CC(O)COCCOc1ccc(Br)cc1 (stereo not drawn) | -42.4%
CC(C)C(CCNC(=O)CC(Cc1ccccc1)c1ccco1)c1ccco1 (stereo not drawn) | -20%
O=[N+]([O-])c1ccc(-c2cn(-c3ccccc3F)c(=S)[nH]2)cc1 | -3.28%
COCc1[nH]nc2c1C(c1cccc(OC)c1)C(C#N)=C(N)O2 (stereo not drawn) | -7.26%
C=CCNC(=O)c1ccc(C2SCC(=O)N2Cc2ccccc2)cc1 (stereo not drawn) | 6.11%

SMILES | hERG current change (%, negative = inhibition) at 10uM
CCN(CC)c1ccc(NC(=O)CN2CCN(c3nc(C)cc(C)n3)CC2)cc1 | -21.7%
OCCOCCNc1ncnc2c1c(-c1ccccc1)cn2-c1ccccc1 | -50.6%
CCCn1c(CN2CCN(C)CC2)nc2ccccc21 | -9.68%
COCCNC(=S)N/N=C1\CC(C)CC(C)(C)C1 (stereo not drawn) | 6.32%
COC(=O)COc1ccc(S(=O)(=O)N2CCN(c3ccccc3F)CC2)cc1 | -3.27%
O=C(NNC(=S)Nc1ccccc1Cl)c1ccccc1 | 5.93%
CCOC(=O)C1(CCc2ccccc2)CCN(C(=O)C2CCCO2)CC1 (stereo not drawn) | -13%
N#C/C(=C\c1ccc(-c2cccc([N+](=O)[O-])c2)o1)C(=O)NCCN1CCOCC1 | -47.2%
Cl.Fc1ccc(Nc2nc(NCc3ccco3)c3ccccc3n2)cc1 | -37.2%
O=C(COC(=O)/C=C/c1cccs1)NC(c1ccccc1)c1ccccc1 | -2.53%
Cc1ncc(C[n+]2csc(CCOC(=O)CC34CC5CC(CC(C5)C3)C4)c2C)c(N)n1.Cl.[Cl-] | -4.79%
COC(=O)CCCC1=CC2=C(c3ccccc3)C(=O)C(C)(OC(=O)C3CCCC3)C(=O)C2=CN1Cc1ccco1 (stereo not drawn) | -56.8%
Brc1ccccc1C1=Nn2c(nnc2-c2ccccc2)SC1 | 14.5%
CCCCn1c(C)c(C(=O)OCC)c2c(CN3CCOCC3)c(O)ccc21 | -55.9%
CC(NCCO)C(=O)C12CC3CC(CC(C3)C1)C2.Cl (stereo not drawn) | 13.1%
COc1ccc([N+](=O)[O-])cc1Nc1c2ccccc2nc2ccccc12 | 9.54%
O=[N+]([O-])c1ccc(Sc2ccc(F)cc2)nc1 | 11.2%
CCOC(=O)c1cnc2ccc(C)cc2c1NCCO | -66.4%
Cc1ccc(-n2c(=O)[nH]c3c(C(N)=O)nc(CC(C)C)nc32)cc1 | 4.8%
CS(=O)(=O)NCCCNc1ccc(C(F)(F)F)cc1[N+](=O)[O-] | -35.1%
Cn1c(Cc2cccc3ccccc23)nnc1SCC(=O)N1CCN(c2cccc(Cl)c2)CC1 | -25.7%

Reference: publication PMC4336329 (PLoS ONE, 2015)
